In PubChem BioAssay:
Results filed as inconclusive are left out. Calls of active or inactive are those of the source.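 The calls were made as follows, unless noted: active = at least 20% inhibition of 6-phosphogluconate dehydrogenase activity; inactive = the rest.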

What was measured:
[1] = stimulators of insulin release from INS-1E, primary screen, cell-based, 5 mM glucose, NPC library (AID 1117329;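 active = compound raises insulin release from rat beta cells at 5 mM glucose, no numeric limit stated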); conditions: rat INS-1E insulin secretion, at 10 µM, stronger effect = higher value
[2] = growth inhibition of GSK3B-pretreated HCT116 cells – cell-based, CellTiter-Glo, 0.2 to 20 µM (AID 1117336;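 active = compounds lowering colon cancer cell viability after pretreatment blocking the GSK3B kinase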); conditions: HCT116 viability after GSK3B inhibitor, at 20 µM, stronger effect = higher value
[3] = inhibition of endothelial tube formation, primary screen, imaging, VEGF stimulated, CD31 staining, tube area, NPC library (AID 1117340;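 active = compound that reduces growth-factor-driven endothelial tube area in a mixed cell culture, no cutoff stated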); conditions: VEGF-stimulated ADSC/ECFC co-culture, at 10 µM, stronger effect = higher value
[4] = glucagon-like peptide 1 release enhancers, primary assay, NCI-H716 cell line, NPC library (AID 1117341;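 active = compound raises GLP1 secretion from the human gut endocrine cells, with no numeric limit stated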); conditions: NCI-H716 cells, at 10 µM, stronger effect = higher value
[5] = HCT116 colon cancer cell growth inhibition, primary screen, CellTiter-Glo luminescence, NPC library (AID 1117342;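 active = compounds that lower survival of HCT116 colon cancer cells in the luminescence readout, no numeric limit stated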); conditions: at 20 µM (top of the series)
[6] = CellTiter-Glo luminescent readout of SW480 viability loss, NPC library primary (AID 1117343;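 active = compounds that lower viability of the colon cancer cells in the luminescence readout, with no numeric limit stated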); conditions: CellTiter-Glo luminescence; at 20 µM (top of the series)
[7] = decreased DLD-1 cellular survival, CellTiter-Glo luminescent readout, NPC compound collection, primary HTS (AID 1117346;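 active = compounds that lower survival of DLD-1 colon cancer cells in the luminescence readout, no cutoff given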); conditions: DLD-1 viability, CellTiter-Glo luminescence; at 20 µM (top of the series)
[8] = target: 6-phosphogluconate dehydrogenase, decarboxylating (Homo sapiens) (UniProt P52209); test: 6PGD enzyme inhibitors, primary screen, biochemical, human, recombinant enzyme, NADPH absorbance (AID 1159550); conditions: recombinant 6PGD, NADPH absorbance 341 nm; at 10 µM; stronger effect = higher value
[9] = differential killing of epithelial or mesenchymal cells, primary screen, imaging, PC-3E GFP, TEM4-18 mCherry, co-culture (AID 1345086;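 active = compounds killing one labelled cell type while sparing the other, by normalised counts and ratio limits, not self-fluorescent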;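 as to all read-outs here: cells exposed to compound for 72 h before imaging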;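 as to red/green cell ratio (normalised): normalised mesenchymal count divided by normalised epithelial count so high means epithelial killing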); conditions: imaging cell counts, at 1 µM; for red/green cell ratio (normalised): actives lie on both sides, counts scaled to control wells, 1 = unselective
[10] = growth inhibition of DIPG glioma cells, dose response, cell-based, SU-DIPG-XVII, MIPE5.0, CellTiter-Glo, qHTS (AID 1347060; cut-off not given, nearly all actives have AC50 up to about 26 µM;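 as to AC50: cells exposed to compound for 48 hours before viability readout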); conditions: SU-DIPG-XVII viability, CellTiter-Glo ATP luminescence
[11] = growth inhibition of DIPG glioma cells, dose response, cell-based, SU-DIPG-XIII, MIPE4.0, CellTiter-Glo, qHTS (AID 1347061; cut-off not given, nearly all actives have AC50 up to about 37 µM;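 also: cells exposed to compound for 48 hours before readout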); conditions: SU-DIPG-XIII viability, CellTiter-Glo ATP luminescence
[12] = growth inhibition of DIPG glioma cells, dose response, cell-based, JHH-DIPG-1, MIPE4.0, CellTiter-Glo, qHTS (AID 1347062; cut-off not given, nearly all actives have AC50 up to about 27 µM;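 as to AC50: cells exposed to compound for two days before readout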); conditions: JHH-DIPG-1 viability, CellTiter-Glo ATP luminescence
[13] = growth inhibition of DIPG glioma cells, dose response, cell-based, SU-DIPG-IV, MIPE4.0, CellTiter-Glo, qHTS (AID 1347063; cut-off not given, nearly all actives have AC50 up to about 30 µM;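 also: compound exposure lasted 48 hours before the viability readout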); conditions: SU-DIPG-IV viability, CellTiter-Glo ATP luminescence
[14] = growth inhibition of DIPG glioma cells, dose response, cell-based, SU-DIPG-XIII, MIPE5.0, CellTiter-Glo, qHTS (AID 1347064; cut-off not given, nearly all actives have AC50 up to about 23 µM); conditions: SU-DIPG-XIII viability, CellTiter-Glo ATP luminescence
[15] = measured here: epithelial PC-3E GFP cell survival
[16] = measured here: mesenchymal TEM4-18 mCherry cell survival

Sequence of 6-phosphogluconate dehydrogenase, decarboxylating (Homo sapiens) (P52209 whole entry, looked up): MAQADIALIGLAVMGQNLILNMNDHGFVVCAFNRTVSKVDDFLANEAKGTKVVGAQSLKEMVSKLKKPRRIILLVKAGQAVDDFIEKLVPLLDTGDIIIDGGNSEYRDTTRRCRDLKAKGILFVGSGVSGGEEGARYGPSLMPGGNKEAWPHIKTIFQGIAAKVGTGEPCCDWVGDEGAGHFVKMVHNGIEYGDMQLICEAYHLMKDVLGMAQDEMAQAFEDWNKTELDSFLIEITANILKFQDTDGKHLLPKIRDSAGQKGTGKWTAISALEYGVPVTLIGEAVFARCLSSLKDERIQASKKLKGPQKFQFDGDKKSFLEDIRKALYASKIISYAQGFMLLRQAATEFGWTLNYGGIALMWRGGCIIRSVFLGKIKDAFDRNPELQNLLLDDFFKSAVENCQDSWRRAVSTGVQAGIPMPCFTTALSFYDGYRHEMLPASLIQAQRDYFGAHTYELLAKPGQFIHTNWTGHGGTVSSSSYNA

CC1=CC(=O)c2ccccc2C1=O
insulin secretion stimulation [1]: -1.3% (inactive)
viability decrease [2]: 72.6% (active)
tube area decrease [3]: 26.3% (inactive)
GLP1 secretion stimulation [4]: -6% (inactive)
inhibition of viability [5]: 37.5% (inactive)
viability decrease (inhibition) [6]: 122% (active)
viability decrease (inhibition) [7]: 103% (active)
inhibition [8]: 12.5% (inactive)
red/green cell ratio (normalised) [9]: 0.99 (inactive)
normalised cell number [9, 15]: 1.09
normalised cell number [9, 16]: 1.08
AC50 [10]: 23.5 µM (active)
AC50 [11]: 23.5 µM (active)
AC50 [12]: 8.33 µM (active)
AC50 [13]: 26.4 µM (active)

NS(=O)(=O)c1cc2c(cc1Cl)NC(C(Cl)Cl)NS2(=O)=O (configuration not stated)
insulin secretion stimulation [1]: 1.15% (inactive)
viability decrease [2]: 13.9% (inactive)
tube area decrease [3]: -20.1% (inactive)
GLP1 secretion stimulation [4]: 0.9% (inactive)
inhibition of viability [5]: -37.1% (inactive)
viability decrease (inhibition) [6]: -6.6% (inactive)
viability decrease (inhibition) [7]: 6.3% (inactive)
inhibition [8]: 17.4% (inactive)
red/green cell ratio (normalised) [9]: 1.22 (inactive)
normalised cell number [9, 15]: 0.88
normalised cell number [9, 16]: 1.08
outcome [10]: inactive
outcome [12]: inactive
outcome [13]: inactive

O=c1oc2c(O)c(O)cc3c(=O)oc4c(O)c(O)cc1c4c23
insulin secretion stimulation [1]: -0.1% (inactive)
viability decrease [2]: 24.7% (inactive)
tube area decrease [3]: 58% (active)
GLP1 secretion stimulation [4]: -2.3% (inactive)
inhibition of viability [5]: 19.7% (inactive)
viability decrease (inhibition) [6]: 75.1% (active)
viability decrease (inhibition) [7]: 30.7% (inactive)
inhibition [8]: -6.65% (inactive)
red/green cell ratio (normalised) [9]: 0.99 (inactive)
normalised cell number [9, 15]: 0.85
normalised cell number [9, 16]: 0.84
outcome [10]: inactive
outcome [11]: inactive
outcome [12]: inactive
outcome [14]: inactive

CCn1cc(C(=O)O)c(=O)c2cc(F)c(N3CCNCC3)nc21
insulin secretion stimulation [1]: -0.1% (inactive)
viability decrease [2]: 5.9% (inactive)
tube area decrease [3]: 2.1% (inactive)
GLP1 secretion stimulation [4]: -2.8% (inactive)
inhibition of viability [5]: -6.97% (inactive)
viability decrease (inhibition) [6]: -275% (inactive)
viability decrease (inhibition) [7]: -18.4% (inactive)
inhibition [8]: -18.3% (inactive)
red/green cell ratio (normalised) [9]: 1.34 (inactive)
normalised cell number [9, 15]: 0.89
normalised cell number [9, 16]: 1.2
outcome [11]: inactive
outcome [12]: inactive
outcome [13]: inactive

Cc1cc2cc3c(C)cc(=O)oc3c(C)c2o1
insulin secretion stimulation [1]: -0.7% (inactive)
viability decrease [2]: -8.2% (inactive)
tube area decrease [3]: 1.6% (inactive)
GLP1 secretion stimulation [4]: 0.5% (inactive)
inhibition of viability [5]: 19.9% (inactive)
viability decrease (inhibition) [6]: 35.5% (inactive)
viability decrease (inhibition) [7]: -2.3% (inactive)
inhibition [8]: -18.4% (inactive)
red/green cell ratio (normalised) [9]: 0.99 (inactive)
normalised cell number [9, 15]: 1.05
normalised cell number [9, 16]: 1.04
outcome [10]: inactive
AC50 [13]: 20.9 µM (active)
outcome [14]: inactive

O=C(O)c1cccnc1Nc1cccc(C(F)(F)F)c1
insulin secretion stimulation [1]: -3.1% (inactive)
viability decrease [2]: 13% (inactive)
tube area decrease [3]: 12.7% (inactive)
GLP1 secretion stimulation [4]: 0.6% (inactive)
inhibition of viability [5]: -5.9% (inactive)
viability decrease (inhibition) [6]: 60% (active)
viability decrease (inhibition) [7]: 28.2% (inactive)
inhibition [8]: 12.6% (inactive)
red/green cell ratio (normalised) [9]: 0.93 (inactive)
normalised cell number [9, 15]: 1.08
normalised cell number [9, 16]: 1
outcome [11]: inactive
outcome [12]: inactive
outcome [13]: inactive

COc1cnc(NS(=O)(=O)c2ccc(N)cc2)nc1
insulin secretion stimulation [1]: 1.9% (inactive)
viability decrease [2]: -21.6% (inactive)
tube area decrease [3]: -5.6% (inactive)
GLP1 secretion stimulation [4]: 0.5% (inactive)
inhibition of viability [5]: -7.43% (inactive)
viability decrease (inhibition) [6]: 23.4% (inactive)
viability decrease (inhibition) [7]: -14.6% (inactive)
inhibition [8]: -8.19% (inactive)
red/green cell ratio (normalised) [9]: 1.15 (inactive)
normalised cell number [9, 15]: 0.87
normalised cell number [9, 16]: 0.99
AC50 [12]: 2.96 µM (active)

CCCN(CCC)C(=O)C(CCC(=O)O)NC(=O)c1ccccc1 (configuration not stated)
insulin secretion stimulation [1]: 1.3% (inactive)
viability decrease [2]: -11.7% (inactive)
tube area decrease [3]: -25.9% (inactive)
GLP1 secretion stimulation [4]: 0.4% (inactive)
inhibition of viability [5]: -4.15% (inactive)
viability decrease (inhibition) [6]: -0.1% (inactive)
viability decrease (inhibition) [7]: -14.6% (inactive)
inhibition [8]: 1.53% (inactive)
red/green cell ratio (normalised) [9]: 1.08 (inactive)
normalised cell number [9, 15]: 0.92
normalised cell number [9, 16]: 1
AC50 [10]: 26.3 µM (active)
outcome [14]: inactive

COC(=O)Nc1nc2ccc(Sc3ccccc3)cc2[nH]1
insulin secretion stimulation [1]: 1.1% (inactive)
viability decrease [2]: 48% (active)
tube area decrease [3]: 103% (active)
GLP1 secretion stimulation [4]: 48.3% (active)
inhibition of viability [5]: 94.4% (active)
viability decrease (inhibition) [6]: 81.8% (active)
viability decrease (inhibition) [7]: 45.8% (active)
inhibition [8]: 10.3% (inactive)
red/green cell ratio (normalised) [9]: 1.07 (inactive)
normalised cell number [9, 15]: 0.25
normalised cell number [9, 16]: 0.26
AC50 [10]: 0.934 µM (active)
AC50 [13]: 2.64 µM (active)

CC[N+](CC)(CC)CCOc1cccc(OCC[N+](CC)(CC)CC)c1OCC[N+](CC)(CC)CC
insulin secretion stimulation [1]: -1.3% (inactive)
viability decrease [2]: -8.1% (inactive)
tube area decrease [3]: -2.2% (inactive)
GLP1 secretion stimulation [4]: 1.9% (inactive)
inhibition of viability [5]: 8.8% (inactive)
viability decrease (inhibition) [6]: -6.2% (inactive)
viability decrease (inhibition) [7]: -5.3% (inactive)
inhibition [8]: 7.66% (inactive)
red/green cell ratio (normalised) [9]: 1.1 (inactive)
normalised cell number [9, 15]: 0.87
normalised cell number [9, 16]: 0.96
outcome [11]: inactive
outcome [12]: inactive
outcome [13]: inactive

CCCc1cc(C(N)=S)ccn1
insulin secretion stimulation [1]: -1.7% (inactive)
viability decrease [2]: -13.4% (inactive)
tube area decrease [3]: 1% (inactive)
GLP1 secretion stimulation [4]: -0.6% (inactive)
inhibition of viability [5]: 6.7% (inactive)
viability decrease (inhibition) [6]: 5.3% (inactive)
viability decrease (inhibition) [7]: -3.5% (inactive)
inhibition [8]: 3.48% (inactive)
red/green cell ratio (normalised) [9]: 0.84 (inactive)
normalised cell number [9, 15]: 1.14
normalised cell number [9, 16]: 0.96
outcome [10]: inactive
outcome [12]: inactive
outcome [14]: inactive
